Data on 13 molecules can be found in PubChem BioAssay (NCATS).

Inconclusive results are not listed. The source made the active and inactive calls. Calls come from the whole dose curve; as a rule, active = well fitted curve in the direction sought with a large enough effect; inconclusive = small, poorly fitted or top-dose-only effect, or another doubt; inactive = no such curve, though single readings can be large; an effect the other way counts as inactive or inconclusive.

A short description of test [1]: Quantitative High-Throughput drug screen in 47 multiple myeloma cell lines against the NCATS MIPE library collection: Karpas620_DSMZ cell viability assay (AID 1918959). Note: nearly all actives have a fitted effect of over 30% in size. In short, it runs like this:
(§1)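 qHTS of the MIPE 4.0 collection: 500 myeloma cells/well, 48 h drug exposure at 37C in 5% CO2, then CellTiter-Glo for 5 min at room temperature before luminescence reading.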

The nature of test [2]: Quantitative High-Throughput drug screen in 47 multiple myeloma cell lines against the NCATS MIPE library collection: KMM1_JCRB cell viability assay (AID 1918960). Note: nearly all actives have a fitted effect of over 30% in size. In short, it runs like this: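 Viability screen: myeloma cells (500/well) incubated 48 h at 37 °C, humidified 5% CO2, with pinned library compounds; CellTiter-Glo added, luminescence read; DMSO wells set 100%, medium-only wells 0%.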

A short description of test [3]: Quantitative High-Throughput drug screen in 47 multiple myeloma cell lines against the NCATS MIPE library collection: KHM11_PLB cell viability assay (AID 1918962). Note: nearly all actives have a fitted effect of over 35% in size. In short, it runs like this:
as §1

Test [4] is described as follows: Quantitative High-Throughput drug screen in 47 multiple myeloma cell lines against the NCATS MIPE library collection: JIM3_ECACC cell viability assay (AID 1918963; note: nearly all actives have a fitted effect of over 35% in size). In short, it runs like this:
as §1

The nature of test [5]: Quantitative High-Throughput drug screen in 47 multiple myeloma cell lines against the NCATS MIPE library collection: JIM1_ECACC cell viability assay (AID 1918964). The method in brief:
(§2)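 Relative luminescence from CellTiter-Glo served as the viability signal, referenced to DMSO-treated (100%) and cell-free medium (0%) controls. Treatment lasted 48 hours at 37C with 500 cells per well.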

The nature of test [6]: Quantitative High-Throughput drug screen in 47 multiple myeloma cell lines against the NCATS MIPE library collection: H1112_PLB cell viability assay (AID 1918967; note: nearly all actives have a fitted effect of over 30% in size). In short, it runs like this: as §2
Test [7] is described as follows: Quantitative High-Throughput drug screen in 47 multiple myeloma cell lines against the NCATS MIPE library collection: Karpas25_ECACC cell viability assay (AID 1918968; note: nearly all actives have a fitted effect of over 35% in size). In short, it runs like this:
as §2

Test [8] is described as follows: Quantitative High-Throughput drug screen in 47 multiple myeloma cell lines against the NCATS MIPE library collection: KMS27_JCRB cell viability assay (AID 1918970). Note: nearly all actives have a fitted effect of over 30% in size. To be noted: KMS27 myeloma cells, CellTiter-Glo ATP viability, 48 h; viability (% of DMSO): at 45.8 µM (top of the series). In short, it runs like this:
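Each line is seeded at 500 cells per well and treated with library compounds for 48 hours under 37 °C, 5% CO2. CellTiter-Glo is then added for 5 min at room temperature before median relative luminescence is recorded.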

A short description of test [9]: Quantitative High-Throughput drug screen in 47 multiple myeloma cell lines against the NCATS MIPE library collection: KMS12BM_JCRB cell viability assay (AID 1918971). Note: nearly all actives have a fitted effect of over 35% in size. The method in brief: (§3)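 Steps: seed 500 cells per well; pin-transfer MIPE 4.0 library; incubate 48 h at 37C, 5% CO2, humidified; add CellTiter-Glo, 5 min room temperature; read luminescence.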
Test [10] can be described thus: Quantitative High-Throughput drug screen in 47 multiple myeloma cell lines against the NCATS MIPE library collection: KMS26_JCRB cell viability assay (AID 1918975). Note: nearly all actives have a fitted effect of over 45% in size. The method in brief: as §3
A short description of test [11]: Quantitative High-Throughput drug screen in 47 multiple myeloma cell lines against the NCATS MIPE library collection: NCIH929_DSMZ cell viability assay (AID 1918978). Note: nearly all actives have a fitted effect of over 35% in size. The method in brief:
(§4)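 qHTS format: cells plated (500/well), pin-dosed with MIPE 4.0 compounds, kept 48 h at 37 °C. Readout was CellTiter-Glo luminescence, median RLU.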

The nature of test [12]: Quantitative High-Throughput drug screen in 47 multiple myeloma cell lines against the NCATS MIPE library collection: OCIMY1_PLB cell viability assay (AID 1918979). Note: nearly all actives have a fitted effect of over 35% in size. In short, it runs like this:
as §4

Test [13] is described as follows: Quantitative High-Throughput drug screen in 47 multiple myeloma cell lines against the NCATS MIPE library collection: INA6_PLB cell viability assay (AID 1918965; note: nearly all actives have a fitted effect of over 55% in size). In short, it runs like this: (§5)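 Luminescent ATP measurement with CellTiter-Glo gives viability, scaled between DMSO-only wells (100%) and media-only wells (0%). Cells, 500 per well, faced library compounds for 48 hours at 37C.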

Test [14] in a line: Quantitative High-Throughput drug screen in 47 multiple myeloma cell lines against the NCATS MIPE library collection: JJN3_DSMZ cell viability assay (AID 1918966; note: nearly all actives have a fitted effect of over 50% in size). The method in brief: as §2
The nature of test [15]: Quantitative High-Throughput drug screen in 47 multiple myeloma cell lines against the NCATS MIPE library collection: KMS12PE_JCRB cell viability assay (AID 1918972). Note: nearly all actives have a fitted effect of over 30% in size. The method in brief:
as §5

A short description of test [16]: Quantitative High-Throughput drug screen in 47 multiple myeloma cell lines against the NCATS MIPE library collection: KMS20_JCRB cell viability assay (AID 1918973). Note: nearly all actives have a fitted effect of over 45% in size. The method in brief:
as §2

A short description of test [17]: Quantitative High-Throughput drug screen in 47 multiple myeloma cell lines against the NCATS MIPE library collection: MMM1_PLB cell viability assay (AID 1918976). Note: nearly all actives have a fitted effect of over 35% in size. In short, it runs like this:
as §4

A short description of test [18]: Quantitative High-Throughput drug screen in 47 multiple myeloma cell lines against the NCATS MIPE library collection: MOLP8_DSMZ cell viability assay (AID 1918977). Note: nearly all actives have a fitted effect of over 45% in size. The method in brief: as §4
A short description of test [19]: Quantitative High-Throughput drug screen in 47 multiple myeloma cell lines against the NCATS MIPE library collection: KMS21BM_JCRB cell viability assay (AID 1918974). To be noted: ATP luminescence, 48 h; viability: at 45.8 µM (top of the series). The method in brief: as §2
Potency is the fitted concentration of half-maximal effect.

`C=CC1=C(C(=O)O)N2C(=O)[C@@H](NC(=O)C(=NO)c3csc(N)n3)[C@H]2SC1`: the Potency result in [1], in [2], in test [3], in test [4], in test [5] and in test [6] was “inactive” in each case. Also, the Potency result in test [7], in test [8], in [9], in test [10], in [11] and in [12] was “inactive” in each case.

With `COc1ccc(Nc2nccc(NCCO)n2)cc1`, the Potency result in [1], in [2], in [3], in test [4], in [5] and in test [6] was “inactive” throughout. Besides, the Potency result in test [8] and in test [10] was “inactive” each time.

As for `CCOC(=O)N1CCN([N+]([O-])=NOc2ccc([N+](=O)[O-])cc2[N+](=O)[O-])CC1`, the Potency is 5.26 µM (active) in test [1]; 10.5 µM (active) in test [2]; 1.48 µM (active) in test [3]; 2.64 µM (active) in [4]; 2.96 µM (active) in test [13]; 2.64 µM (active) in [14]. In addition, the Potency in [7] was 0.469 µM (active); in [8], 4.18 µM (active); in [9], 1.48 µM (active); in test [15] it was 8.33 µM (active); in [16], 1.18 µM (active); in [10], 0.833 µM (active). The Potency was 3.72 µM (active) in test [17], 2.35 µM (active) in test [18], 1.32 µM (active) in test [11] and 7.43 µM (active) in test [12].

For `O=C1c2cccc(O)c2C(=O)c2c(O)cc(CO)cc21`, the Potency result in test [1], in [2], in test [3], in test [4], in [5] and in test [8] was “inactive” in each case. For the same molecule, the Potency entry in test [15], in test [16], in [10] and in [12] was “inactive” each time.

Regarding `O=S(=O)(O)CCSSCCS(=O)(=O)O`, the Potency result in [1], in test [2], in test [3], in [13], in test [6] and in [7] was “inactive” throughout. For the same molecule, the Potency entry in test [8] and in test [10] was “inactive” each time.

Regarding `Cc1cc(Nc2ncc3c(n2)N(C)C(=O)N(c2cc(NC(=O)c4cccc(C(F)(F)F)c4)ccc2C)C3)n(C)n1`, the Potency was 1.48 µM (active) in test [1]; 1.18 µM (active) in test [2]; 2.64 µM (active) in [4]; 0.118 µM (active) in test [5]; 0.469 µM (active) in [13]; 1.32 µM (active) in test [14]. The Potency in [6] is 2.64 µM (active); in test [7] it was 0.372 µM (active); in [8], 1.87 µM (active); in [9] it was 0.526 µM (active); in test [15], 1.05 µM (active); in [10], 5.9 µM (active). Also, the results for the Potency in [18] and in test [11] were 0.296 µM (active) and 1.05 µM (active), respectively.

Regarding `N[C@H]1CN(c2c(F)cc3c(=O)c(C(=O)O)cn(C4C[C@@H]4F)c3c2Cl)CC12CC2` (some centres undefined), the Potency entry in test [1], in test [2], in [3], in test [4], in [5] and in test [6] was “inactive” in each case. Also, the Potency entry in test [8], in [15], in [16], in test [11] and in [12] was “inactive” each time. Besides, the Potency in test [10] was 16.6 µM (active).

For `CC(=O)N1CCN(c2ccc(OCc3nn(C)c(C)c3-c3cccc4c(CCCOc5cccc6ccccc56)c(C(=O)O)n(Cc5cccnc5)c34)cc2)CC1`, the Potency was 1.87 µM (active) in [1]; 1.18 µM (active) in test [2]; 2.35 µM (active) in test [3]; 0.469 µM (active) in [5]; 0.0332 µM (active) in test [13]; 0.132 µM (active) in test [6]. Besides, the Potency in [7] was 0.0833 µM (active); in test [8] it was 0.0743 µM (active); in [15], 0.469 µM (active); in test [16] it was 0.0526 µM (active); in test [10] it was 3.72 µM (active); in [18] it was 16.6 µM (active). In addition, the Potency in [11] was 0.0332 µM (active).

`CON=C(C(=O)N[C@@H]1C(=O)N2C(C(=O)O)=C(Cn3ccc(=N)n3CCO)CS[C@H]12)c1csc(N)n1`: the Potency result in test [1], in test [2], in test [3], in [5], in test [13] and in test [6] was “inactive” in each case. The Potency result in [8], in [9], in test [15], in test [19], in test [10] and in test [18] was “inactive” each time.

Take `COc1ccc2c(c1OC)C(=O)OC2[C@H]1c2c(cc3c(c2OC)OCO3)CCN1C` (some centres undefined): the Potency in test [1] is 0.0264 µM (active); in [2] it was 0.148 µM (active); in test [4], 0.0833 µM (active); in test [5] it was 0.001 µM (active); in test [13] it was 0.0526 µM (active); in test [14] it was 5.26 µM (active). The Potency was 0.235 µM (active) in test [6]; 0.132 µM (active) in test [8]; 0.0418 µM (active) in test [9]; 0.105 µM (active) in test [15]; 0.148 µM (active) in [19]; 3.32 µM (active) in test [10]. Also, the values for the Potency in [17], in [18] and in test [11] were 2.64 µM (active), 6.62 µM (active) and 1.87 µM (active), respectively.

As for `O=C1NC(=O)[C@@H](c2cn3c4c(cccc24)CCC3)[C@H]1c1c[nH]c2ccccc12`, the Potency in test [1] is 0.0743 µM (active); in test [2] it was 0.105 µM (active); in test [4] it was 0.118 µM (active); in [5], 0.0469 µM (active); in [13], 0.209 µM (active); in [14], 16.6 µM (active). Also, the Potency in test [6] was 1.66 µM (active); in [8], 0.0833 µM (active); in test [9] it was 0.209 µM (active); in test [15], 0.148 µM (active); in test [16], 0.105 µM (active); in test [10] it was 16.6 µM (active). Moreover, the Potency in test [11] is 11.8 µM (active).

Turning to `CCCc1nc(C(C)(C)O)c(C(=O)O)n1Cc1ccc(-c2ccccc2-c2nn[nH]n2)cc1`, the Potency result in [1], in [2], in test [3], in [14], in test [7] and in [8] was “inactive” in each case. For the same molecule, the Potency entry in [9], in test [15], in test [16] and in test [12] was “inactive” each time.

On to `COc1cc([C@@H]2c3cc4c(cc3[C@@H](O[C@@H]3O[C@@H]5CO[C@@H](c6cccs6)O[C@@H]5[C@H](O)[C@@H]3O)[C@H]3COC(=O)[C@H]23)OCO4)cc(OC)c1O`, for which the Potency in test [1] is 2.96 µM (active); in test [2], 0.743 µM (active); in [4], 0.833 µM (active); in test [5] it was 0.209 µM (active); in test [13], 0.0469 µM (active); in test [14] it was 13.2 µM (active). Further, the Potency in test [6] was 0.59 µM (active); in test [7], 1.87 µM (active); in test [8] it was 0.132 µM (active); in [9] it was 1.32 µM (active); in [15], 1.32 µM (active); in test [16], 0.418 µM (active). For the same molecule, the Potency in [19] was 1.87 µM (active); in [10], 16.6 µM (active); in [11], 14.8 µM (active); in test [12] it was 8.33 µM (active).
